Experimental data taken from the supplement of paper PMC12669032.

Legend:
Assay in all cases: growth AUC relative to DMSO control (median of replicates) (fraction); higher = more growth (less inhibition), active = hit call of the paper
Settings in all cases: 20 µM; 24 h;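 active = AUC reduced over 20% with Padj below 0.05 in at least 2 of 3 replicates; inactive = otherwise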
Coprococcus comes = system: Coprococcus comes
Outline: (§1)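 Gut bacteria were grown singly in mGAM at 37 °C without oxygen, from OD600 0.05, alongside 20 µM compound in 1% DMSO, and OD600 was read each hour for 24 h. Area under the growth curve was normalised to the median of solvent-only wells per plate, or to row and column medians on the industrial chemical plate. The minimum OD was set to 0 beforehand, and the reported value is the median of three biological replicates grown on separate days.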

Escherichia coli ED1a = system: Escherichia coli ED1a
Outline: as §1

Escherichia coli IAI1 = system: Escherichia coli IAI1
Outline: as §1

Eubacterium rectale = system: Eubacterium rectale
Outline: as §1

[1] = system: Fusobacterium nucleatum subsp. animalis
Outline: as §1

Lactobacillus gasseri = system: Lactobacillus gasseri
Outline: as §1

Lactobacillus paracasei = system: Lactobacillus paracasei
Outline: as §1

Odoribacter splanchnicus = system: Odoribacter splanchnicus
Outline: as §1

[2] = system: Parabacteroides distasonis
Outline: as §1

Parabacteroides merdae = system: Parabacteroides merdae
Outline: as §1

Roseburia intestinalis = system: Roseburia intestinalis
Outline: as §1

Streptococcus salivarius = system: Streptococcus salivarius
Outline: as §1

Measured: growth AUC

O=C(O)C(F)(F)C(F)(F)C(F)(F)C(F)(F)C(F)(F)C(F)(F)C(F)(F)C(F)(F)C(F)(F)F
inactive: Coprococcus comes 0.991 | Escherichia coli ED1a 1.01 | Escherichia coli IAI1 1.01 | Eubacterium rectale 0.892 | [1] 1.01 | Lactobacillus gasseri 1.01 | Lactobacillus paracasei 1.03 | Odoribacter splanchnicus 0.993 | [2] 0.913 | Parabacteroides merdae 0.97 | Roseburia intestinalis 0.96 | Streptococcus salivarius 0.942

OC(Cn1cncn1)(c1ccc(F)cc1)c1ccccc1F (configuration not stated)
inactive: Coprococcus comes 0.975 | Escherichia coli ED1a 1.04 | Escherichia coli IAI1 0.98 | Eubacterium rectale 0.958 | [1] 1.02 | Lactobacillus gasseri 0.962 | Lactobacillus paracasei 0.909 | Odoribacter splanchnicus 0.979 | [2] 1.01 | Parabacteroides merdae 0.995 | Roseburia intestinalis 0.966 | Streptococcus salivarius 1.01

CC(C)(C)C(O)C(Oc1ccc(Cl)cc1)n1cncn1 (configuration not stated)
inactive: Coprococcus comes 0.998 | Escherichia coli ED1a 1.01 | Escherichia coli IAI1 1.02 | Eubacterium rectale 0.97 | [1] 1.07 | Lactobacillus gasseri 1.02 | Lactobacillus paracasei 1.04 | Odoribacter splanchnicus 1.03 | [2] 1.02 | Parabacteroides merdae 0.998 | Roseburia intestinalis 1.03 | Streptococcus salivarius 1.03

CCC(C)Nc1c([N+](=O)[O-])cc(C(C)(C)C)cc1[N+](=O)[O-] (configuration not stated)
inactive: Coprococcus comes 0.975 | Escherichia coli ED1a 1.01 | Escherichia coli IAI1 0.939 | Eubacterium rectale 0.995 | [1] 1.02 | Lactobacillus gasseri 0.938 | Lactobacillus paracasei 1.01 | Odoribacter splanchnicus 1.02 | [2] 0.919 | Parabacteroides merdae 0.966 | Roseburia intestinalis 0.927 | Streptococcus salivarius 1.04

COC(=O)[C@@H](C)N(C(=O)Cc1ccccc1)c1c(C)cccc1C
inactive: Coprococcus comes 0.978 | Escherichia coli ED1a 1.02 | Escherichia coli IAI1 1.02 | Eubacterium rectale 0.991 | [1] 0.913 | Lactobacillus gasseri 0.944 | Lactobacillus paracasei 0.979 | Odoribacter splanchnicus 0.925 | [2] 0.948 | Parabacteroides merdae 0.921 | Roseburia intestinalis 1.01 | Streptococcus salivarius 0.958

CCCN(CCC)c1c([N+](=O)[O-])cc(S(C)(=O)=O)cc1[N+](=O)[O-]
inactive: Coprococcus comes 1.03 | Escherichia coli ED1a 0.978 | Escherichia coli IAI1 0.962 | Eubacterium rectale 0.974 | [1] 0.948 | Lactobacillus gasseri 0.84 | Lactobacillus paracasei 0.988 | Odoribacter splanchnicus 1.08 | [2] 0.967 | Parabacteroides merdae 0.936 | Roseburia intestinalis 0.894 | Streptococcus salivarius 0.966

ClC1=C(Cl)C(Cl)(C2(Cl)C(Cl)=C(Cl)C(Cl)=C2Cl)C(Cl)=C1Cl
inactive: Coprococcus comes 1.05 | Escherichia coli ED1a 1.04 | Escherichia coli IAI1 1.01 | Eubacterium rectale 0.861 | [1] 1.13 | Lactobacillus gasseri 1.01 | Lactobacillus paracasei 0.987 | Odoribacter splanchnicus 1 | [2] 0.958 | Parabacteroides merdae 0.863 | Roseburia intestinalis 0.91 | Streptococcus salivarius 0.962

O=C(OC1CCCCC1)c1ccccc1C(=O)OC1CCCCC1
inactive: Coprococcus comes 0.97 | Escherichia coli ED1a 1 | Escherichia coli IAI1 0.99 | Eubacterium rectale 0.946 | [1] 1.01 | Lactobacillus gasseri 1.08 | Lactobacillus paracasei 1.02 | Odoribacter splanchnicus 0.991 | [2] 0.957 | Parabacteroides merdae 1 | Roseburia intestinalis 0.983 | Streptococcus salivarius 1

COC(=O)N(OC)c1ccccc1COc1ccn(-c2ccc(Cl)cc2)n1
active: [2] 0.57
inactive: Coprococcus comes 0.998 | Escherichia coli ED1a 1.02 | Escherichia coli IAI1 0.99 | Eubacterium rectale 1.1 | [1] 1.19 | Lactobacillus gasseri 0.88 | Lactobacillus paracasei 0.988 | Odoribacter splanchnicus 0.881 | Parabacteroides merdae 0.911 | Roseburia intestinalis 0.945 | Streptococcus salivarius 0.928

C#CC(C)(C)NC(=O)c1cc(Cl)cc(Cl)c1
inactive: Coprococcus comes 1 | Escherichia coli ED1a 0.984 | Escherichia coli IAI1 0.963 | Eubacterium rectale 1.04 | [1] 0.95 | Lactobacillus gasseri 0.91 | Lactobacillus paracasei 1.03 | Odoribacter splanchnicus 1.06 | [2] 1.01 | Parabacteroides merdae 1.01 | Roseburia intestinalis 0.936 | Streptococcus salivarius 0.914

ClC1=C(Cl)C2(Cl)[C@H]3[C@H]4O[C@H]4[C@H](Cl)[C@H]3C1(Cl)C2(Cl)Cl (single isomer, unassigned; isomer a)
inactive: Coprococcus comes 0.941 | Escherichia coli ED1a 0.982 | Escherichia coli IAI1 0.971 | Eubacterium rectale 1.05 | [1] 1.08 | Lactobacillus gasseri 0.96 | Lactobacillus paracasei 0.991 | Odoribacter splanchnicus 1.08 | [2] 1.02 | Parabacteroides merdae 0.98 | Roseburia intestinalis 0.954 | Streptococcus salivarius 0.976
